Data taken from PubChem BioAssay.
The source made the active and inactive calls. Unless noted, no rule for the calls is given here.

What was measured:
[1] = compound effects on lung adenocarcinoma cell viability – A549, calcein-AM fluorescence, 48 h, basal, profiling panel (AID 1162); conditions: higher = more signal; also: test concentration not given here
[2] = compound effects on differentiated 3T3-L1 adipocyte viability – cell-based, 3T3-L1 adipocytes, calcein-AM fluorescence, 48 h, basal, profiling panel (AID 1163); conditions: 3T3-L1 adipocytes viability, higher = more signal; also: test concentration not given here
[3] = compound effects on hepatocellular carcinoma cell viability – HepG2, calcein-AM fluorescence, 48 h, basal, profiling panel (AID 1164); conditions: higher = more signal; also: test concentration not given here
[4] = compound effects on multiple myeloma cell viability – MM1S, calcein-AM fluorescence, 48 h, basal, profiling panel (AID 1165); conditions: higher = more signal; also: test concentration not given here
[5] = calcein-AM signal in unstimulated myeloma cells – cell-based, calcein-AM fluorescence, 48 h, PK04 Diversity Set, profiling panel (AID 1166); conditions: RPMI8226 myeloma viability, higher = more signal;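 also: cells grown under basal conditions without added stimulus; test concentration not given here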
[6] = JC-1 mitochondrial signal, unstimulated HepG2 cells – cell-based, JC-1 fluorescence, 24 h, 100 nL compound, profiling panel (AID 1167); conditions: HepG2 mitochondrial potential, higher = more signal; also: test concentration not given here
[7] = JC-1 mitochondrial signal, unstimulated adipocytes – cell-based, JC-1 fluorescence, 3T3-L1 adipocytes, 24 h, 100 nL compound, profiling panel (AID 1168); conditions: JC-1 mitochondrial fluorescence, higher = more signal, called active from +8 up or from −8 down; also: test concentration not given here
[8] = JC-1 mitochondrial signal, unstimulated myeloma cells – cell-based, JC-1 fluorescence, RPMI8226, 24 h, 100 nL compound, profiling panel (AID 1169); conditions: JC-1 mitochondrial potential fluorescence, higher = more signal; also: test concentration not given here
[9] = JC-1 mitochondrial signal, unstimulated MM1S myeloma – cell-based, JC-1 fluorescence, 24 h, 100 nL compound, profiling panel (AID 1170); conditions: MM1S mitochondrial potential, higher = more signal; also: test concentration not given here
[10] = resazurin metabolic signal in A549 cells – cell-based, resazurin fluorescence, 24 h, PK04 Diversity Set, profiling panel (AID 1171); conditions: A549 viability, higher = more signal, called active from +8 up or from −8 down; also: test concentration not given here
[11] = resazurin metabolic signal in HepG2 cells – cell-based, resazurin fluorescence, 24 h, PK04 Diversity Set, profiling panel (AID 1172); conditions: HepG2 viability, higher = more signal; also: test concentration not given here
[12] = budding yeast growth changes without added modifier – OD600, strain BY4716, 24 h, basal condition, primary screen (AID 1173); conditions: S. cerevisiae BY4716 growth, OD600, 24 h; higher = more signal, called active from +8 up or from −8 down
[13] = viability profiling in MM1S myeloma cells – cell-based, resazurin fluorescence, basal, 24 h, PK04 Diversity Set, profiling panel (AID 1174); conditions: higher = more signal, called active from +8 up or from −8 down; also: test concentration not given here
[14] = target: Dihydroorotate dehydrogenase (quinone), mitochondrial (Plasmodium falciparum (isolate 3D7)) (UniProt Q08210); experiment: inhibition of P. falciparum DHODH – biochemical, C-terminal His tag, absorbance 600 nm, primary screen (AID 1175); conditions: PfDHODH enzyme, DCIP absorbance 600 nm; higher = more signal, called active from +8 up or from −8 down;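 also: recombinant parasite enzyme with a five histidine tag at its C terminus; test concentration not given here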
[15] = inhibition of PAO1 biofilm formation – strain PAO1, LB-PBS medium, absorbance 600 nm, primary screen (AID 1176); also: test concentration not given here; conditions: P. aeruginosa PAO1 growth/biofilm, A600, 12 h; higher = more signal
[16] = growth modulation of vineyard yeast isolate – strain RM11-1a, OD600, basal, 24 h, primary screen (AID 1177);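 also: cultures grown under basal conditions with no added stressor; test concentration not given here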; conditions: S. cerevisiae RM11-1a growth, OD600, 24 h; higher = more signal, called active from +8 up or from −8 down
[17] = growth of efflux-deficient E. coli DRC39 – strain DRC39, OD650, 24 h, E. coli filamentation inducers, primary screen (AID 1178);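 also: growth measured as culture turbidity by optical density at 650 nm; test concentration not given here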; conditions: E. coli DRC39 acrAB, higher = more signal, called active from +8 up or from −8 down
[18] = growth of efflux-deficient E. coli DRC39 – strain DRC39, OD650, 48 h, E. coli filamentation inducers, primary screen (AID 1179);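 also: screen aims at cell division blockers that make cells filament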; conditions: E. coli DRC39 delta-acrAB growth, higher = more signal, called active from +8 up or from −8 down
[19] = viability profiling in RPMI8226 myeloma cells – cell-based, resazurin fluorescence, basal, 24 h, PK04 Diversity Set, profiling panel (AID 1180); conditions: higher = more signal;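 also: RPMI8826 multiple myeloma cell line at 5000 cells per well; test concentration not given here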
[20] = target: E3 ubiquitin-protein ligase XIAP (Homo sapiens) (UniProt P98170); experiment: small molecules binding XIAP protein – biophysical, small-molecule microarray, fluorescence 635 nm, primary screen (AID 1181); conditions: higher = more signal;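 also: score merges 667 nm emission and signal to noise over triplicate slides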
E3 ubiquitin-protein ligase XIAP (Homo sapiens), sequence (P98170 whole entry, looked up): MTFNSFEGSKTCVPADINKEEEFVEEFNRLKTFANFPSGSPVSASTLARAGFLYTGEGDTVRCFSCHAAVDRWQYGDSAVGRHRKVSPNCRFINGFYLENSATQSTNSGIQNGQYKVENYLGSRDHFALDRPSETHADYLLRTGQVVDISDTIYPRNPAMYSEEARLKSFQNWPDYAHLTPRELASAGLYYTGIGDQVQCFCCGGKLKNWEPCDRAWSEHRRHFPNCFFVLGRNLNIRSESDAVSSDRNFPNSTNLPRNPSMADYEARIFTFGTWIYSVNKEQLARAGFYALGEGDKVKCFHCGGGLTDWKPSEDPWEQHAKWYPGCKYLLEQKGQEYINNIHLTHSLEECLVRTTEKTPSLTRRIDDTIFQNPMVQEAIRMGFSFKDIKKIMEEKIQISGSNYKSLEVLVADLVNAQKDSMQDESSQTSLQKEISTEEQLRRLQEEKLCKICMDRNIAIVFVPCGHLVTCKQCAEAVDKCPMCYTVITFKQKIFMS

Dihydroorotate dehydrogenase (quinone), mitochondrial (Plasmodium falciparum (isolate 3D7)), sequence (Q08210 whole entry, looked up): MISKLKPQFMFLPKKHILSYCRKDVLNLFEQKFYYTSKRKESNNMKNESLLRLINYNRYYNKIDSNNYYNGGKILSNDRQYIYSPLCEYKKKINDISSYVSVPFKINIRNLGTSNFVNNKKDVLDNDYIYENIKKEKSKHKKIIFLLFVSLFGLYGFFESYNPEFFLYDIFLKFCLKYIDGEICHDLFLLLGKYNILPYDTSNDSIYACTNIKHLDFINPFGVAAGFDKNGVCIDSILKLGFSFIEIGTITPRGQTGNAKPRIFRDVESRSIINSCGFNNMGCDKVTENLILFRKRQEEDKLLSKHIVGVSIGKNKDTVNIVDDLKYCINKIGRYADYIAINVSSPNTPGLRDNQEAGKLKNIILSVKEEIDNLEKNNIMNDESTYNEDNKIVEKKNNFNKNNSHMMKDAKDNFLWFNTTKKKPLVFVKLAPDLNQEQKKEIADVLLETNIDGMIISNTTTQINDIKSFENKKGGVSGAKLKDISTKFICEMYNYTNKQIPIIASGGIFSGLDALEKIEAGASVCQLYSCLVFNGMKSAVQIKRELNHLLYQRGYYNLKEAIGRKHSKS

| Structure (SMILES) | z-score [1] | z-score [2] | z-score [3] | z-score [4] | z-score [5] | z-score [6] | z-score [7] | z-score [8] | z-score [9] | z-score [10] | z-score [11] | z-score [12] | z-score [13] | composite z-score [14] | z-score [15] | z-score [16] | z-score [17] | z-score [18] | z-score [19] | composite z-score [20] |
| --- | --- | --- | --- | --- | --- | --- | --- | --- | --- | --- | --- | --- | --- | --- | --- | --- | --- | --- | --- | --- |
| CN1C(=O)C2C(C1=O)C1C=C(CCCO)C2C(C2CC2)N1Cc1cccc(OC(F)(F)F)c1 (stereo not given) | -0.379 | 0.116 | -0.814 | -0.517 | -0.781 | 0.217 | -0.423 (inactive) | -0.00892 | 0.389 | -0.0655 (inactive) | -0.584 | -1.13 (inactive) | -0.551 (inactive) | -1.75 (inactive) | 0.559 (inactive) | 0.132 (inactive) | 0.492 (inactive) | -0.377 (inactive) | -0.615 | 0.0105 |
| COC(=O)C(CC#Cc1ccc2c(c1)[C@]1(C(=O)N2)[C@H](c2ccccc2OCCO)N2[C@H](c3ccccc3)[C@H](c3ccccc3)OC(=O)[C@H]2[C@@H]1C(=O)N1CCc2cc(OC)c(OC)cc2C1)C(=O)OC | 0.734 | -0.19 | 2.08 | 0.857 | -0.0217 | -0.112 | 2.3 (inactive) | -0.941 | -1.47 | -0.63 (inactive) | 0.0231 | 1.07 (inactive) | -1.07 (inactive) | -0.653 (inactive) | 2.83 (inactive) | 1.79 (inactive) | 0.021 (inactive) | 0.761 (inactive) | -0.918 | 0.132 |
| N#Cc1ccc(NN2C(C(O)C3CC=CCC3)C=CC3C(=O)N(c4ccccc4)C(=O)C32)cc1 (stereo not given) | -0.726 | -0.613 | 0.921 | -0.318 | -0.265 | -0.795 | -1.14 (inactive) | 0.418 | -0.508 | -0.997 (inactive) | -1.3 | 0.0837 (inactive) | -0.609 (inactive) | 0.0758 (inactive) | 1.36 (inactive) | 0.601 (inactive) | 0.0108 (inactive) | 0.123 (inactive) | -0.382 | -0.0848 |
| COc1ccc([Si](C)(C)[C@H]2[C@H](CCO)O[C@@]3(C(=O)N(Cc4cccc(N5C(=O)c6ccccc6Oc6ccccc65)c4)c4ccccc43)[C@@H]2C)cc1 | -1.24 | 0.508 | -4.22 | -2.87 | -4.3 | -0.19 | 2.27 (inactive) | -1.03 | -1.84 | -2.25 (inactive) | -1.86 | -0.653 (inactive) | -2.97 (inactive) | 0.75 (inactive) | 1.01 (inactive) | 3.62 (inactive) | 1.42 (inactive) | 0.597 (inactive) | -4.05 | -0.115 |
| COC(=O)C[C@H]1O[C@@]2(C[C@@H]1[Si](C)(C)C)C(=O)N(C)c1ccccc12 | 0.904 | 0.69 | 0.606 | 0.561 | -0.356 | 1.23 | 0.63 (inactive) | -1.09 | 0.965 | 0.543 (inactive) | 0.791 | -3.71 (inactive) | 1.41 (inactive) | -0.655 (inactive) | 0.826 (inactive) | -3.42 (inactive) | 2.3 (inactive) | 0.92 (inactive) | 0.904 | -0.0966 |
| COc1ccc(C(O)C2C=CC3C(=O)NC(=O)C3N2Nc2ccc(Cl)cc2Cl)c2ccccc12 (stereo not given) | -1.88 | 0.0133 | -2.36 | -3.8 | -3.99 | -3.88 | 0.564 (inactive) | -1.1 | 0.533 | -1.29 (inactive) | -2.19 | -9.94 (active) | -0.423 (inactive) | 0.167 (inactive) | 1.28 (inactive) | 0.361 (inactive) | -0.0977 (inactive) | -0.626 (inactive) | -1.09 | -0.0118 |
| COc1ccccc1CN1C(=O)c2ccccc2[C@](Cc2ccccc2I)(C(=O)NCC(C)C)[C@@H]1c1ccc(CO)cc1 | 1.26 | 0.297 | 2.05 | -0.746 | -0.458 | 1.41 | -0.808 (inactive) | -0.38 | -0.257 | 0.41 (inactive) | 0.52 | -0.441 (inactive) | 0.916 (inactive) | 0.133 (inactive) | 0.251 (inactive) | -0.337 (inactive) | 1.05 (inactive) | 1.29 (inactive) | 1.11 | -0.02 |
| COc1cc(CO)cc(I)c1O[C@H]1C=C(C(=O)NCCO)C[C@@H]2O[C@H]12 | -0.42 | 0.254 | -0.697 | 0.264 | -3.2 | -0.873 | -0.389 (inactive) | -0.443 | -0.52 | -1.41 (inactive) | -0.876 | -11.2 (active) | -0.0563 (inactive) | -1.32 (inactive) | -0.0339 (inactive) | 1.69 (inactive) | -0.364 (inactive) | -0.475 (inactive) | -0.408 | 0.305 |
